Source: PubChem BioAssay (NCATS)
Several values for one entry are separate records, joined by “and”; a condition that tells them apart may be missing. Equal entries are not always repeated. Inconclusive results are not listed. Activity calls are given as the source filed them. Unless noted, the call rests on the fitted dose curve; in most records, active means well fitted curve in the direction sought with a large enough effect; inconclusive means small, poorly fitted or top-dose-only effect, or another doubt; inactive means no such curve, though single readings can be large; an effect the other way counts as inactive or inconclusive.

Key:
[1] = target: Cellular tumor antigen p53 (Homo sapiens) (UniProt P04637); test: Primary qHTS for small molecule compounds that upregulate eGFP-tagged delta133p53alpha (in N-terminal) cells. (AID 2060322); details: NCI-H358 eGFP-delta133p53alpha fluorescence, 24 h; activation: stronger effect = higher value; further: nearly all actives have a fitted effect of over 75% in size; further: potency means the concentration at half of the fitted maximal effect;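 on activation: series mostly up to about 56 µM; 0% = DMSO vehicle and 100% = reference activator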
In short: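 NCI-H358 cells pre-induced 24 h with 10 ng/ml doxycycline to express N-terminal eGFP-delta133p53alpha, then dosed 24 h at 37C without doxycycline; fixed, Hoechst-stained, GFP intensity by laser scanning cytometry, normalized to DMSO (0%) and 57.5 uM 5-azacytidine (100%).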

[2] = target: Cellular tumor antigen p53 (Homo sapiens) (UniProt P04637); test: Primary qHTS for small molecule compounds that upregulate eGFP-tagged delta133p53alpha (in C-terminal) cells. (AID 2060324); further: potency means the concentration at half of the fitted maximal effect
In short: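 NCI-H358 cells with doxycycline-inducible D133p53a-eGFP (C-terminal tag), pre-induced 24 h with 100 ng/ml doxycycline, plated 800/well in doxycycline-free medium and treated 24 h at 37 °C with compound titrations. Cells were then fixed and Hoechst-stained, and GFP intensity was read by laser scanning cytometry.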

[3] = target: Aldehyde dehydrogenase, mitochondrial (Homo sapiens) (UniProt P05091); test: qHTS for Inhibitors of the Aldehyde Dehydrogenase Family (ALDH2) Validation screens (AID 2061302; active means well fitted inhibition curve with a large enough effect; title and protocol of this record describe different tests;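 further: plate controls were DMSO vehicle for no effect and maximal DPI positive control response for full effect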)
[4] = target: Retinaldehyde dehydrogenase 3 (Homo sapiens) (UniProt P47895); test: qHTS for Inhibitors of the Aldehyde Dehydrogenase Family (ALDH1A3) Validation screen (AID 2061312); further: on the % scale 0 is the no-effect control and ±100 the full control effect; nearly all actives have a fitted effect of over 45% in size
[5] = BET inhibitor-based combinations targeting novel dependencies in MECOM-rearranged (r) AML: SET-2 cell line (AID 2202231); details: SET-2 AML cells viability, CellTiter-Glo luminescence, 48 h; viability: stronger effect = lower value, concentration not given here; further: nearly all actives have a fitted effect of over 35% in size; further: potency means the concentration at half of the fitted maximal effect;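 on viability: plate controls were DMSO treated cells for no effect and wells without cells for full effect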
In short: (§1)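 AML cell lines seeded at 500 cells/well, treated with 11-point dose curves for 48 h. Viability by CellTiter-Glo luminescence, normalised to DMSO and empty wells; activity expressed as AUC and per-cell-line Z-transformed AUC.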

[6] = BET inhibitor-based combinations targeting novel dependencies in MECOM-rearranged (r) AML: OCI-AML3 cell line (AID 2202232); details: Potency: OCI-AML3 viability; further: nearly all actives have a fitted effect of over 35% in size; further: potency means the concentration at half of the fitted maximal effect
In short: as §1

[7] = BET inhibitor-based combinations targeting novel dependencies in MECOM-rearranged (r) AML: MV-4-11 cell line (AID 2202233); further: nearly all actives have a fitted effect of over 45% in size; further: potency means the concentration at half of the fitted maximal effect
In short: (§2)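 Cells at 500/well were exposed for 48 hr to MIPE v5.0 drugs as 11-point dose curves. Viability was read by CellTiter-Glo luminescence and normalized to DMSO and empty-well controls. Activity was expressed as AUC and per-cell-line Z-AUC.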

[8] = BET inhibitor-based combinations targeting novel dependencies in MECOM-rearranged (r) AML: HNT-34 cell line (AID 2202234); further: nearly all actives have a fitted effect of over 35% in size; further: potency means the concentration at half of the fitted maximal effect
In short: as §2

[9] = BET inhibitor-based combinations targeting novel dependencies in MECOM-rearranged (r) AML: UCSD-AML1 cell line (AID 2202235); further: nearly all actives have a fitted effect of over 40% in size; further: potency means the concentration at half of the fitted maximal effect
In short: as §2

[10] = BET inhibitor-based combinations targeting novel dependencies in MECOM-rearranged (r) AML: AML-194 cell line (AID 2202237; further: nearly all actives have a fitted effect of over 40% in size; further: potency means the concentration at half of the fitted maximal effect)
In short: as §1

[11] = BET inhibitor-based combinations targeting novel dependencies in MECOM-rearranged (r) AML: AML-191 cell line (AID 2202236; further: nearly all actives have a fitted effect of over 35% in size; further: potency means the concentration at half of the fitted maximal effect)
In short: as §1

[12] = target: Aldehyde dehydrogenase 1A1 (Homo sapiens) (UniProt P00352); test: qHTS for Inhibitors of the Aldehyde Dehydrogenase Family (ALDH1A1) Confirmatory screens (AID 2061316); further: potency means the concentration at half of the fitted maximal effect; nearly all actives have a fitted effect of over 65% in size
[13] = target: Retinal dehydrogenase 2 (Homo sapiens) (UniProt O94788); test: qHTS for Inhibitors of the Aldehyde Dehydrogenase Family (ALDH1A2) Confirmation screens (AID 2061314); further: on the % scale 0 is the no-effect control and ±100 the full control effect; nearly all actives have a fitted effect of over 65% in size

Sequence of Cellular tumor antigen p53 (Homo sapiens) (P04637 whole entry, looked up): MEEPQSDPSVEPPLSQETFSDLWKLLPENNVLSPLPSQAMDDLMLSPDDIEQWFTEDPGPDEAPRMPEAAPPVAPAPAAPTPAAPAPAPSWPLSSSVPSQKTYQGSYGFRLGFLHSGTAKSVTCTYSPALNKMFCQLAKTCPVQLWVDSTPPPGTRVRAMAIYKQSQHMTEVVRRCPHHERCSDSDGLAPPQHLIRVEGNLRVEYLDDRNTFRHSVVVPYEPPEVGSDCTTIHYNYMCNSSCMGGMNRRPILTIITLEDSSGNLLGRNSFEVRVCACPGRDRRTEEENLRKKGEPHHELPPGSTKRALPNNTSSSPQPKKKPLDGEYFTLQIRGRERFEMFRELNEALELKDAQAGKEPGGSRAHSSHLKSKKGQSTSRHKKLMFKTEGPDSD

C1COC(NC(C2CC2)C2CC2)=N1
inactive: activation [1] 11% and 4.18% | Potency [2] | Potency [3] | Potency [4] | viability [5] 117% | Potency [6] | Potency [7] | Potency [8] | Potency [9] | Potency [10]

CCCc1c(OCCCOc2ccc(OCC(=O)O)cc2)ccc(C(C)=O)c1O
inactive: activation [1] -13.9% | Potency [2] | Potency [3] | Potency [4] | viability [5] 119% | Potency [6] | Potency [8] | Potency [11] | Potency [10]

NC12CC3CC(CC(C3)C1)C2
inactive: activation [1] 1.69% and 3.9% | Potency [2] | Potency [3] | Potency [4] | viability [5] 106% | Potency [7] | Potency [8] | Potency [9] | Potency [10]

O=c1c(O)c(-c2ccc(O)cc2O)oc2cc(O)cc(O)c12
inactive: activation [1] 15.3% and -27.9% | Potency [2] | Potency [3] | Potency [4] | Potency [6] | Potency [7] | Potency [8] | Potency [11]

Clc1ccc2nsnc2c1NC1=NCCN1
inactive: activation [1] 17.5% and 19.5% | Potency [2] | Potency [3] | viability [5] 111% | Potency [6] | Potency [8] | Potency [9] | Potency [11] | Potency [10]

Cc1ccc(S(=O)(=O)N[C@@H](Cc2ccccc2)C(=O)CCl)cc1
inactive: Potency [3]
active: Potency [1] 24.3 µM | Potency [2] 26.9 µM | Potency [12] 0.565 µM | Potency [5] 18.6 µM | Potency [6] 16.6 µM | Potency [8] 13.2 µM | Potency [11] 20.9 µM | Potency [10] 23.5 µM

Oc1ccc(/C=C/c2cc(O)cc(O)c2)cc1
inactive: activation [1] 1.67% and -36.3% | Potency [2] | Potency [3] | Potency [4]
active: Potency [7] 16.6 µM

CC(C)c1ccc2c(c1)c(SC(C)(C)C)c(CC(C)(C)C(=O)O)n2Cc1ccc(Cl)cc1
active: Potency [7] 20.9 µM | Potency [8] 23.5 µM | Potency [11] 20.9 µM
inactive: activation [1] 10.9% and -49% | Potency [2] | Potency [3] | Potency [4] | Potency [9]

Nc1nc(N)c(N=O)c(OCC2CCCCC2)n1
inactive: activation [1] -20.9% | Potency [2] | Potency [3] | Potency [4]
active: Potency [8] 5.25 µM | Potency [9] 3.32 µM

Clc1ccc(C(c2ccc(Cl)cc2)n2cc[n+](CC(OCc3ccc(Cl)cc3Cl)c3ccc(Cl)cc3Cl)c2)cc1 (configuration not stated)
active: Potency [6] 5.9 µM | Potency [7] 8.33 µM | Potency [11] 18.6 µM | Potency [10] 26.3 µM
inactive: activation [1] 29.4% | Potency [2] | Potency [3] | Potency [4]

Cc1ccc2c(c1)C(N1CCN(C)CC1)=Nc1cccnc1N2
active: Potency [12] 12.7 µM
inactive: activation [1] 13.7% | Potency [2] | Potency [3]

CC(=O)N1CCN(c2ccc(OC[C@H]3CO[C@](Cn4ccnc4)(c4ccc(Cl)cc4Cl)O3)cc2)CC1
inactive: activation [1] -11.5% and -0.0769% | Potency [2] | Potency [3] | Potency [4] | Potency [7] | Potency [8] | Potency [9] | Potency [11]

CN(C)CCC=C1c2ccccc2C=Cc2ccccc21
inactive: activation [1] 5.02% and 17.3% | Potency [2] | Potency [3] | Potency [4] | Potency [9]
active: Potency [6] 16.6 µM | Potency [7] 20.9 µM | Potency [8] 16.6 µM

NC(N)=NC(=O)c1nc(Cl)c(N)nc1N
inactive: activation [1] 11.3% and -28.8% and -10.6% | Potency [2] | Potency [3] | Potency [4]
active: Potency [6] 9.59 µM | Potency [7] 13.5 µM | Potency [9] 30.3 µM

C[C@H]1O[C@@H](n2cc(F)c(=O)[nH]c2=O)[C@H](O)[C@@H]1O
active: Potency [7] 13.2 µM
inactive: activation [1] 2.35% | Potency [2] | Potency [3] | Potency [4]

C[C@@H](c1ncncc1F)[C@](O)(Cn1cncn1)c1ccc(F)cc1F
inactive: activation [1] -3.85% and -2.78% | Potency [2] | Potency [3] | Potency [4] | Potency [6] | Potency [7] | Potency [8] | Potency [9] | Potency [11] | Potency [10]

Oc1ccccc1O
inactive: activation [1] -3.18% | Potency [2] | Potency [3] | Potency [13]
active: Potency [12] 11.3 µM

CC(C)C[C@H](NC(=O)[C@@H](O)[C@H](N)Cc1ccccc1)C(=O)O
inactive: activation [1] -10.8% | Potency [2] | Potency [3] | Potency [4] | Potency [6] | Potency [8] | Potency [9] | Potency [11] | Potency [10]

Nc1ncnc2c1ncn2[C@@H]1O[C@H](CO)[C@@H](O)[C@H]1O
inactive: activation [1] 6.69% and -13% | Potency [2] | Potency [3] | Potency [4] | Potency [6] | Potency [7] | Potency [8] | Potency [9] | Potency [11]

O=C(CCc1ccc(O)cc1)c1c(O)cc(O)cc1O
inactive: activation [1] 27.3% and 7.98% | Potency [2] | Potency [3] | Potency [4] | viability [5] 105% | Potency [10]
